Sampled rows, rich in hits. Any-hit rate of the full collection: about 12%.
PLK1 PBD block: qHTS for Inhibitors of PLK1-PDB (polo-like kinase 1 - polo-box domain): Primary Screen. 360,000 tested, 2.8% active. Potency, µM, without a hit: max response, negative = inhibition, most hits filed as inhibitors. Plk1 PBD binding of FITC phosphopeptide, fluorescence polarization. Serine/threonine-protein kinase PLK1 (Homo sapiens), P53350. AID 720504, 2013; note: potency is the fitted concentration of half-maximal effect; series mostly up to about 57 µM; % is set by controls: 0 for no effect and ±100 for the full control effect; nearly all actives have a fitted effect of over 65% in size
G9a block: qHTS Assay for Inhibitors of Histone Lysine Methyltransferase G9a; 350,000 tested, 8.8% active; AID 504332, 2011; G9a H3K9 monomethylation, AlphaScreen, 2 h; Potency, µM (doses to about 102 µM), inactives show top-dose activity, negative = inhibition, hits mostly inhibitors; Histone-lysine N-methyltransferase EHMT2 (Homo sapiens), Q96KQ7; note: potency is the fitted concentration of half-maximal effect; % is set by controls: 0 for no effect and ±100 for the full control effect; nearly all actives have a fitted effect of over 75% in size
Target sequence (Q96KQ7 913-1193 limits assumed): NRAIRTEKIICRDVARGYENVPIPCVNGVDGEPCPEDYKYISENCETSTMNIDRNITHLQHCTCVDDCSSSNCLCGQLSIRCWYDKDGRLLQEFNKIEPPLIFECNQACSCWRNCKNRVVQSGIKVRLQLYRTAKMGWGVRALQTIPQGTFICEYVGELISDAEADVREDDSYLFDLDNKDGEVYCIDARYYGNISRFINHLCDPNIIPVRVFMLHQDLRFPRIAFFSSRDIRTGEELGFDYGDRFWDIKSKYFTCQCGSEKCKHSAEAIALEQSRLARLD
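G9a (20 nM) was preincubated 15 min with compound, then reacted 2 h at room temperature with 500 nM biotin-H3K9 peptide and 20 µM SAM. Monomethyl-H3K9 detected by AlphaScreen using anti-H3K9me1 antibody.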
PI5P4K alpha inh: qHTS for Inhibitors of phosphatidylinositol 5-phosphate 4-kinase (PI5P4K); Phosphatidylinositol 5-phosphate 4-kinase type-2 alpha (Homo sapiens), P48426; PI5P4Kalpha enzyme, ADP-Glo luminescence, 60 min; hits give low values; max response, %; 330,000 tested, 1.2% active; AID 652105, 2013; active = max response of -50% or lower; inconclusive = between -30% and -50%; inactive = -30% or higher; note: value at the top dose of about 77 µM; % is set by controls: 0 for no effect and ±100 for the full control effect
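Luminescence from ADP-Glo served as readout of PI5P4Kalpha activity in a qHTS format. Reaction: enzyme, substrate, compound, ATP at 5 microM final, 60 min at RT.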
BAZ2B block: qHTS Assay for Inhibitors of BAZ2B; AlphaScreen BAZ2B-H3K14Ac peptide displacement; Potency, µM (top dose mostly 114 µM), without a hit: top-dose activity change, negative = inhibition, actives largely listed as inhibitors; 360,000 tested, 4.4% active; AID 504333, 2011; note: potency is the fitted concentration of half-maximal effect; % is set by controls: 0 for no effect and ±100 for the full control effect; nearly all actives have a fitted effect of over 60% in size
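In this displacement format the biotinylated H3(5-23) peptide acetylated at Lys14 serves as ligand at 50 nM, with BAZ2B at 50 nM in PBS pH 7.4 containing 0.01% Tween-20. Donor and acceptor beads are 10 ug/mL final.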
HP1b binding inh: HTS for Inhibitors of HP1-beta Chromodomain Interactions with Methylated Histone Tails. Chromobox protein homolog 1 (Homo sapiens), P83916. AlphaScreen HP1-beta / biotin-H3K9me3 peptide binding. Potency, µM (titrated, usually from 114 µM), for the others: at the top dose activity change, negative = inhibition, usual class: inhibitors. 390,000 tested, 0.56% active; note: potency is the fitted concentration of half-maximal effect; nearly all actives have a fitted effect of over 70% in size
Target sequence (P83916 whole entry, looked up): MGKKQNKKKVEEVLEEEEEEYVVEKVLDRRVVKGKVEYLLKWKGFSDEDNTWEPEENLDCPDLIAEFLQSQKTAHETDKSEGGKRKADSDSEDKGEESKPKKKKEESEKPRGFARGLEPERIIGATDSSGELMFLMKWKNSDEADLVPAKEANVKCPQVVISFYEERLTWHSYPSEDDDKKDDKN
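HP1-beta protein (50 nM final) preincubated 30 min at room temperature with biotinylated H3(1-18)K9me3 peptide (50 nM) in PBS pH 7.4, 0.01% Tween-20, then compound added for 30 min. AlphaScreen streptavidin donor/nickel chelate acceptor beads (10 ug/mL final), 30 min dark, luminescence read.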
JMJD2A Tudor: qHTS Assay for Inhibitors of JMJD2A-Tudor Domain; Lysine-specific demethylase 4A (Homo sapiens), O75164; AlphaScreen JMJD2A-Tudor / H3K4me3 peptide binding; Potency, µM (top dose mostly 114 µM), inactives show at the highest dose activity change, negative = inhibition, actives largely listed as inhibitors; 390,000 tested, 4.4% active; note: potency is the fitted concentration of half-maximal effect; % is set by controls: 0 for no effect and ±100 for the full control effect; nearly all actives have a fitted effect of over 50% in size
An asterisk follows results filed as active; ? = inconclusive; nt = no result shown; [ ] = remark or other dose. Unless noted, calls come from the whole dose curve; as a rule, active = well fitted curve in the direction sought with a large enough effect; inconclusive = small, poorly fitted or top-dose-only effect, or another doubt; inactive = no such curve, though single readings can be large; an effect the other way counts as inactive or inconclusive.

SMILES	PLK1 PBD block	G9a block	PI5P4K alpha inh	BAZ2B block	HP1b binding inh	JMJD2A Tudor
CCOC(=O)CNC(=O)c1sc(NC(=O)c2ccccc2)nc1C	-0.6%	12.9%[59 µM]	-0.3	-1.6%	41.8%	-10.0%
CCC(C(=O)OC)n1nnc2sc(-c3ccccc3)cc2c1=O (centres undefined)	nt	13.9%[59 µM]	nt	6.4%	69.8%	4.7%
CC(=O)Nc1c(O)c2ccccc2[nH]c1=O	-7.6%	50.1µM*	3.3	2.0%	47.2%	10.8%
CN(C(=O)c1ccc(S(=O)(=O)c2cccc(Cl)c2)c([N+](=O)[O-])c1)C1CCCCC1	-3.5%	31.6µM*	4.7	-35.9%	-7.6%	?
CCN1C(=O)/C(=C\N(C)C)c2ccccc21	-3.5%	10.0%[59 µM]	nt	-1.0%	9.0%	-15.4%
Cc1c(C(=O)NCCc2ccc(Cl)cc2)sc2nc3n(c(=O)c12)CCC3	-8.9%	nt	-2.8	-2.5%	20.4%	-11.7%
Cc1cccc(NC(=O)CSc2nc3ccccc3nc2N2CCCC2)c1C	-20.9%	nt	1.7	43.3%	25.5%	-11.3%
C#CCOCCOCCOCCNc1nc(N2CCN(C(=O)[C@H]([C@@H](C)CC)n3cc([C@@H](N)CO)nn3)CC2)nc(N2CCN(C(=O)[C@H](Cc3cc4ccccc4[nH]3)n3cc([C@@H](N)Cc4ccc(O)cc4)nn3)CC2)n1	nt	?	nt	14.1µM*	nt	nt
Cc1ccc2nc(N(CCCN(C)C)C(=O)c3cc(-c4cccs4)nc4ccccc34)sc2c1	-4.2%	39.8µM*	-1.3	25.1µM*	?	14.1µM*
CCN(CC)c1ccc(NC(=O)CCNS(=O)(=O)c2ccc3c(c2)CCC(=O)N3)c(C)c1	-9.9%	39.8µM*	7.3	35.5µM*	?	?
CC(C)c1nnc(NC(=O)c2nc(S(=O)(=O)Cc3ccccc3F)ncc2Cl)s1	-11.7%	20µM*	-5.8	?	46.2%	4.5%
O=C(NCc1ccco1)C1Cc2ccccc2CN1C(=O)c1ccco1 (centres undefined)	-10.3%	-4.1%	?	79.4µM*	-4.9%	?
CCOc1cc(CNc2ccc3c(c2)CCC3)ccc1OC	nt	44.7µM*	nt	?	nt	nt
CC(C)CN1CC(Br)C(=O)NC1=O (centres undefined)	-14.4%	nt	-5.9	nt	13.6%	-2.1%
N#C/C(=C/c1ccc(O)c(O)c1)c1nc2ccccc2[nH]1	20.1%	11.2µM*	?	7.94µM*	?	28.2µM*
c1ccc2c3c([nH]c2c1)-c1[nH]ncc1CC3	-14.1%	35.5µM*	nt	?	-16.5%	?
Cc1ccc2c(c1)[nH]c1c(=O)n(Cc3ccco3)cnc12	26.7µM*	-8.4%	-21.5	-16.3%	3.2%	-8.8%[11.4 µM]
C/C(=N\NC(=O)c1nnn(-c2nonc2N)c1CN(C)c1ccccc1)c1ccccc1O	-18.8%	20.8%	28.2	2.24µM*	13.2%[57 µM]	14.1µM*
Cc1cc(Nc2cccc(Cl)c2Cl)n2ncnc2n1	-12.4%	nt	-13.4	-6.4%	73.7%	-15.3%
CC(=O)c1nc(-c2ccccc2)sc1C	-3.0%	3.7%	0.9	-17.5%	60.7%	2.6%
C=CCn1c(=O)c2ccccc2n2c(SCc3nc4ccccc4s3)nnc12	-0.8%	12.6µM*	-8.8	-13.8%	52.5%	-5.2%
CC(=O)NC(CC(=O)N(Cc1ccccc1)c1cccc(C)c1)c1ccccc1 (centres undefined)	-6.2%	46.8%	-5.0	-0.8%	-1.6%	-25.0%
Cc1nn2c(C)c(C(=O)NC(C)(C)C)cnc2c1-c1ccc(F)cc1	nt	13.0%[59 µM]	nt	-3.8%	22.5%	-14.0%
COc1cc(C(=O)O)nc2ccc([N+](=O)[O-])cc12	-21.1%	17.8µM*	1.1	50.1µM*	22.9%	-16.5%[11.4 µM]
CCC(=O)Nc1ccc(C(=O)NNC(=O)c2cccs2)cc1	0.0%	0.199µM*	nt	-0.3%	18.7%	-13.3%
SMILES	PLK1 PBD block	G9a block	PI5P4K alpha inh	BAZ2B block	HP1b binding inh	JMJD2A Tudor
COc1ccc(N2CCN(C(=O)Cc3csc(NC(=O)Nc4ccccc4OC)n3)CC2)cc1	-1.9%	7.94µM*	-3.5	?	-22.6%	?
Cc1noc(C)c1-c1cc(NCCN2CCOCC2)ncn1	nt	-2.8%[0.501 µM]	nt	nt	nt	nt
CCc1ccc(NC(=S)NNC(=O)c2ccccc2OC(F)F)cc1	nt	12.6µM*	nt	6.4%	nt	nt
CC(=O)Nc1sc(C)c(C)c1C(=O)OCC(=O)NCc1ccc(F)cc1	-10.1%	21.6%[12.7 µM]	-3.7	-1.6%	32.2%	-12.1%
CC(CNC(=O)c1ccc(Cn2c(=O)c3cccn3c3cccnc32)cc1)c1ccccc1 (centres undefined)	nt	1.6%[59 µM]	nt	-2.3%	28.1%	-4.0%
c1ccc2c(CCc3ccncc3)cccc2c1	-7.0%	nt	12.8	nt	74.3%	3.5%
CCOC1=C2[C@@H](CN(S(=O)(=O)c3ccc(C)cc3)[C@H]2c2ccccc2F)[C@H]2C(=O)NC(=O)[C@H]2C1	-1.6%	nt	-4.5	nt	nt	nt
Cc1c(C(=O)NCCc2ccc(Cl)cc2)sc2nc3n(c(=O)c12)CCCC3	nt	?	nt	39.8µM*	53.3%	-32.6%
Cc1cc(C(=O)CN2C(=O)NC(CC(C)C)C2=O)c(C)n1C1CC1 (centres undefined)	-2.2%	nt	-2.0	nt	-2.6%[57 µM]	-33.8%
Cc1ccc(C)c(NS(=O)(=O)c2ccc(OCC(=O)NCC3CCCO3)cc2)c1 (centres undefined)	-19.5%	-9.9%	-1.5	-11.9%	26.2%	0.7%
CCN(C(=O)CSc1nc2ccccc2n1Cc1ccc(C(=O)OC)cc1)c1ccccc1	nt	-29.9%[12.7 µM]	nt	-37.3%	-0.4%	-29.5%
Cc1ccccc1NC(=O)Nc1cccs1	-4.9%	?	-21.9	-36.0%	6.7%	-26.3%
COc1cccc(-c2ccc3c(N)c(C(=O)c4ccc(Cl)cc4)sc3n2)c1	nt	13.2%[59 µM]	nt	3.0%	65.1%	4.8%
CCCn1c(C2CCCN2c2nc(-c3ccc(C)cc3)cs2)nc2ccccc21 (centres undefined)	?	39.8µM*	-1.1	?	-11.2%	-28.1%
Cc1ccc2c(c1)-c1c(cnn1CC(=O)NC(C)CCc1ccco1)CO2 (centres undefined)	-11.6%	44.7µM*	-8.8	-32.2%	2.9%	-28.5%
COC(=O)c1ccccc1NC(=O)COC(=O)c1ccccc1N=Nc1ccc(N(C)C)cc1	-8.8%	8.91µM*	-3.3	8.91µM*	?	31.6µM*
CN(C)c1ccc(C(CNS(=O)(=O)c2ccccc2)N2CCc3ccccc32)cc1 (centres undefined)	nt	-33.4%[12.7 µM]	nt	22.4µM*	?	12.6µM*

Screening data: PubChem, National Center for Advancing Translational Sciences (NCATS)
